# Laboratory results from PubChem BioAssay (NCI).
# The panel holds about 79,000 compounds, 15% with a hit somewhere; the sample as a whole holds those more often. Unmarked numbers belong to inactive results. Active and inactive are the calls of the source. Cut-off read from the data, not from the text of the source: active = growth inhibition above about 70%; inactive = the rest.
# Key:
# [1] = NCI Yeast Anticancer Drug Screen. Data for the wt1 strain (AID 149);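 note: 0% = growth of vehicle-treated wt1 cultures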; conditions: S. cerevisiae wt1 strain (SPY 50644) growth inhibition, hits give high values
# Method in brief: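 Measured: growth of wt1 yeast under compound versus vehicle treatment, reported as inhibition.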
# [2] = NCI Yeast Anticancer Drug Screen. Data for the rad50EPP+ strain (AID 151);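 note: 0% = growth of vehicle-treated control cultures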; conditions: S. cerevisiae rad50 mutant strain, hits give high values
# Method in brief: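 Read-out is yeast growth inhibition relative to vehicle; cells used were the rad50EPP+ strain.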
# [3] = NCI Yeast Anticancer Drug Screen. Data for the mgt1 strain (AID 153); conditions: S. cerevisiae mgt1 mutant growth inhibition, hits give high values
# Method in brief: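 Measured: inhibition of mgt1 yeast growth by compound, normalized to vehicle-treated cultures.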
# [4] = NCI Yeast Anticancer Drug Screen. Data for the rad50 strain (AID 155);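 note: 0% = growth of vehicle-only cultures of the same strain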; conditions: S. cerevisiae rad50 strain growth inhibition, hits give high values
# Method in brief: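 Growth of the mutant yeast was measured after compound exposure and referenced to vehicle-treated cultures.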
# [5] = NCI Yeast Anticancer Drug Screen. Data for the mec2-1 strain (AID 157); conditions: S. cerevisiae mec2-1 strain, hits give high values
# Method in brief: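 Using mec2-1 yeast: add compound, measure growth, express inhibition versus vehicle-treated cultures.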
# [6] = NCI Yeast Anticancer Drug Screen. Data for the rad14 strain (AID 159);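 note: 0% = growth of vehicle-treated control cultures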; conditions: S. cerevisiae rad14 strain growth inhibition, hits give high values
# Method in brief: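 Here, inhibition of yeast growth was measured after compound exposure, using a strain with a genetic defect in DNA damage repair and vehicle-treated cultures as the reference.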
# [7] = NCI Yeast Anticancer Drug Screen. Data for the sgs1 mgt1 strain (AID 161);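 note: 0% = growth of cultures given vehicle only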; conditions: S. cerevisiae sgs1 mgt1 strain, hits give high values
# Method in brief: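 Compounds are added to genetically altered yeast, and growth is compared with cultures given vehicle alone to give percent inhibition.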
# [8] = NCI Yeast Anticancer Drug Screen. Data for the CLN2oe strain (AID 163);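 note: 0% = growth of vehicle-only control cultures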; conditions: S. cerevisiae CLN2oe strain, hits give high values
# Method in brief: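 Whole-cell yeast growth assay. A strain engineered for altered cell-cycle control received compound, and inhibition relative to vehicle-treated cultures was recorded.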
# [9] = NCI Yeast Anticancer Drug Screen. Data for the cln2 rad14 strain (AID 165);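 note: 0% = growth equal to vehicle treated cultures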; conditions: S. cerevisiae cln2 rad14 strain, hits give high values
# Method in brief: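 Yeast strain cln2 rad14, bearing defects in cell cycle control and DNA repair, serves as the test system; values reflect growth inhibition compared with vehicle.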
# [10] = NCI Yeast Anticancer Drug Screen. Data for the bub3 strain (AID 167); conditions: S. cerevisiae bub3 mutant strain, hits give high values
# Method in brief: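 Whole-cell yeast assay. The mutant strain was incubated with compounds, and growth inhibition was determined by comparison with vehicle-treated cells.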
# [11] = NCI Yeast Anticancer Drug Screen. Data for the wt2 strain (AID 169);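 note: 0% = growth of vehicle-treated yeast cultures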; conditions: S. cerevisiae wt2 strain growth inhibition, hits give high values
# Method in brief: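 Treated yeast vs. vehicle-treated yeast: growth inhibition determined.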
# [12] = NCI Yeast Anticancer Drug Screen. Data for the mlh1 strain (AID 171);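 note: 0% = growth of vehicle-treated control cultures of the same strain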; conditions: S. cerevisiae mlh1 strain growth inhibition, hits give high values
# Method in brief: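 A yeast strain with a defined genetic lesion serves as the test organism. Cultures receive compound or vehicle, and growth is measured.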
# [13] = NCI Yeast Anticancer Drug Screen. Data for the sgs1 strain (AID 173);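 note: 0% = growth of vehicle-only control cultures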; conditions: S. cerevisiae sgs1 mutant, hits give high values
# Method in brief: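 A genetically defined yeast mutant is incubated with the test compound, and its growth is compared to that of the same strain given vehicle.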
# [14] = NCI Yeast Anticancer Drug Screen. Data for the mlh1 rad18 strain (AID 175); conditions: S. cerevisiae mlh1 rad18 strain growth inhibition, hits give high values
# Method in brief: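 Steps: expose repair-defective yeast to compound; measure growth; express inhibition against vehicle-treated controls.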
# [15] = NCI Yeast Anticancer Drug Screen. Data for the rad18 strain (AID 177); conditions: S. cerevisiae rad18 mutant growth inhibition, hits give high values
# Method in brief: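 Measured value is growth inhibition of a yeast strain bearing a DNA repair alteration, referenced to vehicle-treated cells.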
# [16] = at 5.0 µM (retest, dose inferred, filed as 0.5)
# [17] = at 50.0 µM (retest, dose inferred, filed as 5.0)
structure (smiles),measurement,setting,value
CC1(C)CC(=O)C(C(CC(c2ccccc2)c2cc3c(cc2O)OCO3)C2=C(O)CC(C)(C)CC2=O)=C(O)C1 (stereo unspecified),growth inhibition,[1]; at 1.2 µM,-84%
same,growth inhibition,[1]; at 3.7 µM,-3%
same,growth inhibition,[1]; at 11.0 µM,22%
same,growth inhibition,[1]; at 33.0 µM,75% (active)
same,growth inhibition,[1]; at 100.0 µM,85% (active)
same,growth inhibition,[2]; at 1.2 µM,-2%
same,growth inhibition,[2]; at 3.7 µM,-1%
same,growth inhibition,[2]; at 11.0 µM,8%
same,growth inhibition,[2]; at 33.0 µM,18%
same,growth inhibition,[2]; at 100.0 µM,10%
same,growth inhibition,[3]; at 1.2 µM,-2%
same,growth inhibition,[3]; at 3.7 µM,1%
same,growth inhibition,[3]; at 11.0 µM,48%
same,growth inhibition,[3]; at 33.0 µM,86% (active)
same,growth inhibition,[3]; at 100.0 µM,88% (active)
same,growth inhibition,[4]; at 1.2 µM,-2%
same,growth inhibition,[4]; at 3.7 µM,1%
same,growth inhibition,[4]; [16],11%
same,growth inhibition,[4]; at 11.0 µM,33%
same,growth inhibition,[4]; at 33.0 µM,77% (active)
same,growth inhibition,[4]; [17],96% (active)
same,growth inhibition,[4]; at 50.0 µM,94.8% (active)
same,growth inhibition,[4]; at 100.0 µM,83% (active)
same,growth inhibition,[5]; at 1.2 µM,-6%
same,growth inhibition,[5]; at 3.7 µM,-3%
same,growth inhibition,[5]; [16],1%
same,growth inhibition,[5]; at 11.0 µM,43%
same,growth inhibition,[5]; at 33.0 µM,84% (active)
same,growth inhibition,[5]; [17],97% (active)
same,growth inhibition,[5]; at 50.0 µM,93.5% (active)
same,growth inhibition,[5]; at 100.0 µM,87% (active)
same,growth inhibition,[6]; at 1.2 µM,-1%
same,growth inhibition,[6]; at 3.7 µM,1%
same,growth inhibition,[6]; at 11.0 µM,22%
same,growth inhibition,[6]; at 33.0 µM,68%
same,growth inhibition,[6]; at 100.0 µM,78% (active)
same,growth inhibition,[7]; [16],0%
same,growth inhibition,[7]; [17],96% (active)
same,growth inhibition,[7]; at 50.0 µM,96.8% (active)
same,growth inhibition,[8]; at 1.2 µM,-5%
same,growth inhibition,[8]; at 3.7 µM,-3%
same,growth inhibition,[8]; at 11.0 µM,1%
same,growth inhibition,[8]; at 33.0 µM,76% (active)
same,growth inhibition,[8]; at 100.0 µM,87% (active)
same,growth inhibition,[9]; [16],21%
same,growth inhibition,[9]; [17],98% (active)
same,growth inhibition,[9]; at 50.0 µM,95% (active)
same,growth inhibition,[10]; at 1.2 µM,-3%
same,growth inhibition,[10]; at 3.7 µM,-9%
same,growth inhibition,[10]; [16],74% (active)
same,growth inhibition,[10]; at 11.0 µM,-6%
same,growth inhibition,[10]; at 33.0 µM,63%
same,growth inhibition,[10]; [17],99% (active)
same,growth inhibition,[10]; at 50.0 µM,96% (active)
same,growth inhibition,[10]; at 100.0 µM,82% (active)
same,growth inhibition,[11]; at 1.2 µM,-4%
same,growth inhibition,[11]; at 3.7 µM,-5%
same,growth inhibition,[11]; at 11.0 µM,21%
same,growth inhibition,[11]; at 33.0 µM,88% (active)
same,growth inhibition,[11]; at 100.0 µM,88% (active)
same,growth inhibition,[12]; at 1.2 µM,-2%
same,growth inhibition,[12]; at 3.7 µM,-3%
same,growth inhibition,[12]; at 11.0 µM,39%
same,growth inhibition,[12]; at 33.0 µM,82% (active)
same,growth inhibition,[12]; at 100.0 µM,87% (active)
same,growth inhibition,[13]; at 1.2 µM,-1%
same,growth inhibition,[13]; at 3.7 µM,10%
same,growth inhibition,[13]; at 11.0 µM,62%
same,growth inhibition,[13]; at 33.0 µM,87% (active)
same,growth inhibition,[13]; at 100.0 µM,87% (active)
same,growth inhibition,[14]; [16],3%
same,growth inhibition,[14]; [17],97% (active)
same,growth inhibition,[14]; at 50.0 µM,95.6% (active)
same,growth inhibition,[15]; at 1.2 µM,-2%
same,growth inhibition,[15]; at 3.7 µM,5%
same,growth inhibition,[15]; at 11.0 µM,28%
same,growth inhibition,[15]; at 33.0 µM,82% (active)
same,growth inhibition,[15]; at 100.0 µM,82% (active)
O=C1OC(c2ccc(Cl)cc2)Sc2ccccc21 (stereo unspecified),growth inhibition,[1]; at 1.2 µM,1%
same,growth inhibition,[1]; at 3.7 µM,6%
same,growth inhibition,[1]; at 11.0 µM,17%
same,growth inhibition,[1]; at 33.0 µM,88% (active)
same,growth inhibition,[1]; at 100.0 µM,98% (active)
same,growth inhibition,[2]; at 1.2 µM,11%
same,growth inhibition,[2]; at 3.7 µM,28%
same,growth inhibition,[2]; at 11.0 µM,45%
same,growth inhibition,[2]; at 33.0 µM,61%
same,growth inhibition,[2]; at 100.0 µM,58%
same,growth inhibition,[3]; at 1.2 µM,6%
same,growth inhibition,[3]; at 3.7 µM,8%
same,growth inhibition,[3]; at 11.0 µM,17%
same,growth inhibition,[3]; at 33.0 µM,97% (active)
same,growth inhibition,[3]; at 100.0 µM,94% (active)
same,growth inhibition,[4]; at 1.2 µM,7%
same,growth inhibition,[4]; at 3.7 µM,13%
same,growth inhibition,[4]; [16],5%
same,growth inhibition,[4]; at 11.0 µM,62%
same,growth inhibition,[4]; at 33.0 µM,95% (active)
same,growth inhibition,[4]; [17],88% (active)
same,growth inhibition,[4]; at 50.0 µM,83.8% (active)
same,growth inhibition,[4]; at 100.0 µM,92% (active)
same,growth inhibition,[5]; at 1.2 µM,9%
same,growth inhibition,[5]; at 3.7 µM,17%
same,growth inhibition,[5]; [16],-7%
same,growth inhibition,[5]; at 11.0 µM,33%
same,growth inhibition,[5]; at 33.0 µM,96% (active)
same,growth inhibition,[5]; [17],35%
same,growth inhibition,[5]; at 50.0 µM,86.5% (active)
same,growth inhibition,[5]; at 100.0 µM,98% (active)
same,growth inhibition,[6]; at 1.2 µM,7%
same,growth inhibition,[6]; at 3.7 µM,11%
same,growth inhibition,[6]; at 11.0 µM,25%
same,growth inhibition,[6]; at 33.0 µM,98% (active)
same,growth inhibition,[6]; at 100.0 µM,98% (active)
same,growth inhibition,[7]; [16],4%
same,growth inhibition,[7]; [17],52%
same,growth inhibition,[7]; at 50.0 µM,85% (active)
same,growth inhibition,[8]; at 1.2 µM,9%
same,growth inhibition,[8]; at 3.7 µM,13%
same,growth inhibition,[8]; at 11.0 µM,27%
same,growth inhibition,[8]; at 33.0 µM,97% (active)
same,growth inhibition,[8]; at 100.0 µM,97% (active)
same,growth inhibition,[9]; [16],-61%
same,growth inhibition,[9]; [17],-14%
same,growth inhibition,[9]; at 50.0 µM,-26.9%
same,growth inhibition,[10]; at 1.2 µM,11%
same,growth inhibition,[10]; at 3.7 µM,15%
same,growth inhibition,[10]; [16],7%
same,growth inhibition,[10]; at 11.0 µM,29%
same,growth inhibition,[10]; at 33.0 µM,96% (active)
same,growth inhibition,[10]; [17],46%
same,growth inhibition,[10]; at 50.0 µM,93.9% (active)
same,growth inhibition,[10]; at 100.0 µM,97% (active)
same,growth inhibition,[11]; at 1.2 µM,6%
same,growth inhibition,[11]; at 3.7 µM,6%
same,growth inhibition,[11]; at 11.0 µM,31%
same,growth inhibition,[11]; at 33.0 µM,84% (active)
same,growth inhibition,[11]; at 100.0 µM,98% (active)
same,growth inhibition,[12]; at 1.2 µM,6%
same,growth inhibition,[12]; at 3.7 µM,12%
same,growth inhibition,[12]; at 11.0 µM,27%
same,growth inhibition,[12]; at 33.0 µM,97% (active)
same,growth inhibition,[12]; at 100.0 µM,98% (active)
same,growth inhibition,[13]; at 1.2 µM,2%
same,growth inhibition,[13]; at 3.7 µM,11%
same,growth inhibition,[13]; at 11.0 µM,37%
same,growth inhibition,[13]; at 33.0 µM,96% (active)
same,growth inhibition,[13]; at 100.0 µM,97% (active)
same,growth inhibition,[14]; [16],16%
same,growth inhibition,[14]; [17],86% (active)
same,growth inhibition,[14]; at 50.0 µM,95% (active)
same,growth inhibition,[15]; at 1.2 µM,6%
same,growth inhibition,[15]; at 3.7 µM,15%
same,growth inhibition,[15]; at 11.0 µM,68%
same,growth inhibition,[15]; at 33.0 µM,96% (active)
same,growth inhibition,[15]; at 100.0 µM,94% (active)
